Results on 24 compounds are retold here after PubChem BioAssay (NCATS).

Experiment [1] addresses Rap guanine nucleotide exchange factor 3 (Homo sapiens) (UniProt O95398). Kind of experiment: Confirmatory qHTS for antagonist of cAMP-regulated guanine nucleotide exchange factor 3 (EPAC1) (AID 1645880). Further: nearly all actives have a fitted effect of over 55% in size. Further: potency means the concentration at half of the fitted maximal effect.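 On activity, negative = inhibition: plate controls were DMSO only for no effect and full effect of the ATA control for full effect.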 The note with it: EPAC1 Rap1B-BODIPY-GDP exchange, fluorescence; activity, negative = inhibition: at 115 µM (top of the series). An outline of the steps: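 Nucleotide exchange uses 100 nM EPAC1, 250 nM RAP1B-BODIPY-GDP and 50 uM GDP, with compounds in a concentration-titration series. After 5 min at room temperature, fluorescence (480 nm ex/540 nm em) is read every 5 min for 30 min. Data are normalized to control ATA and DMSO.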
For orientation: In qHTS, concentration-response curves come from the screen itself.

Experiment [2] shares this target. As to the kind of experiment: Confirmatory qHTS for agonist of cAMP-regulated guanine nucleotide exchange factor 3 (EPAC1) (AID 1645881). Further: nearly all actives have a fitted effect of over 75% in size. Further: potency means the concentration at half of the fitted maximal effect.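 On activation: EPAC1 catalysed release of BODIPY-GDP from Rap1B seen as fluorescence loss; 100% = effect of cAMP agonist control.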
Experiment [3] deals with Rap guanine nucleotide exchange factor 4 (Homo sapiens) (UniProt Q8WZA2). As to the kind of experiment: Confirmatory qHTS for agonist of cAMP-regulated guanine nucleotide exchange factor 4 (EPAC2) (AID 1645884).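 Further: nucleotide exchange releases bodipy-GDP from Rap1 and this lowers its fluorescence; nearly all actives have a fitted effect of over 65% in size.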 Further: potency means the concentration at half of the fitted maximal effect. On activation: on the % scale 0 is the no-effect control and ±100 the full control effect.
Experiment [4] deals with Rap guanine nucleotide exchange factor 3 (Homo sapiens) (UniProt O95398). As to the kind of experiment: Counterscreen qHTS for antagonist of cAMP-regulated guanine nucleotide exchange factor 3 (EPAC1) (AID 1645888).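 Further: fluorescence loss as bound BODIPY-GDP is released from Rap1B; % of control where 0% means no effect.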 Put shortly: (§1)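 Measured: fluorescence of BODIPY-GDP bound to Rap1B, which falls as exchange proceeds. Conditions include 50 uM competing GDP, 5 and 30 min reads, and a later cAMP challenge for antagonist detection.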
For orientation: Counterscreens check selectivity or assay interference.

Experiment [5] shares this target. As to the kind of experiment: Counterscreen qHTS for agonist of cAMP-regulated guanine nucleotide exchange factor 3 (EPAC1) (AID 1645889). Further: nearly all actives have a fitted effect of over 40% in size. Further: potency means the concentration at half of the fitted maximal effect. On activation: % of control where 0% means no effect. Put shortly:
as §1

Inconclusive results are not listed. Unmarked numbers belong to inactive results. Activity calls are given as the source filed them. The call rests on the fitted dose curve; in most records, active means well fitted curve in the direction sought with a large enough effect; inconclusive means small, poorly fitted or top-dose-only effect, or another doubt; inactive means no such curve, though single readings can be large; an effect the other way counts as inactive or inconclusive.

Sequence of Rap guanine nucleotide exchange factor 4 (Homo sapiens) (Q8WZA2 whole entry, looked up): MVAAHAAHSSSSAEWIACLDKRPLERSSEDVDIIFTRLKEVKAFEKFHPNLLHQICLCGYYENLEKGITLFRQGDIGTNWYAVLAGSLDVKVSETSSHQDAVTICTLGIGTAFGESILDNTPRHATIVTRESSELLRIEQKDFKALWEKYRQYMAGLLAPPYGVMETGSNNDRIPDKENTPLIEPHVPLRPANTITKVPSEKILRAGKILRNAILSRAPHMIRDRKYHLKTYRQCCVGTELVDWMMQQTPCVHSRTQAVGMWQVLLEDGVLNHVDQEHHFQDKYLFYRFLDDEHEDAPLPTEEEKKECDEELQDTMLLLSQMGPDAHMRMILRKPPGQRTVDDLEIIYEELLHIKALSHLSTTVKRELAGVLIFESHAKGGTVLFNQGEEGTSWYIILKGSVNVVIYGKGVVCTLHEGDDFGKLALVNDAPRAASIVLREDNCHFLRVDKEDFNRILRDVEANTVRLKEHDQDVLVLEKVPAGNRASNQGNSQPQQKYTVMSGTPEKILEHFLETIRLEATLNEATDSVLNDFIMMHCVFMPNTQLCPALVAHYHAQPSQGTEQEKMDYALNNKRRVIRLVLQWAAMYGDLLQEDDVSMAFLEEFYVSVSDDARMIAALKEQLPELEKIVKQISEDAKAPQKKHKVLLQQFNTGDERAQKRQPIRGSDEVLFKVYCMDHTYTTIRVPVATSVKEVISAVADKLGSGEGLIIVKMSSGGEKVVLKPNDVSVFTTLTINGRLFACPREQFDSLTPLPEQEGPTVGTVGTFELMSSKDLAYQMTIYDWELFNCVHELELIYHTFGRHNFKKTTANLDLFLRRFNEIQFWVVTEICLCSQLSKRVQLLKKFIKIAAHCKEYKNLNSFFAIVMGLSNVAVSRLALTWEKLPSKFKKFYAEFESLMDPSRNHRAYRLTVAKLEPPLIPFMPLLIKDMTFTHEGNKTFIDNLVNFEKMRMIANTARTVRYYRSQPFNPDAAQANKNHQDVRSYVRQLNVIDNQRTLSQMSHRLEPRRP
Sequence of Rap guanine nucleotide exchange factor 3 (Homo sapiens) (O95398 whole entry, looked up): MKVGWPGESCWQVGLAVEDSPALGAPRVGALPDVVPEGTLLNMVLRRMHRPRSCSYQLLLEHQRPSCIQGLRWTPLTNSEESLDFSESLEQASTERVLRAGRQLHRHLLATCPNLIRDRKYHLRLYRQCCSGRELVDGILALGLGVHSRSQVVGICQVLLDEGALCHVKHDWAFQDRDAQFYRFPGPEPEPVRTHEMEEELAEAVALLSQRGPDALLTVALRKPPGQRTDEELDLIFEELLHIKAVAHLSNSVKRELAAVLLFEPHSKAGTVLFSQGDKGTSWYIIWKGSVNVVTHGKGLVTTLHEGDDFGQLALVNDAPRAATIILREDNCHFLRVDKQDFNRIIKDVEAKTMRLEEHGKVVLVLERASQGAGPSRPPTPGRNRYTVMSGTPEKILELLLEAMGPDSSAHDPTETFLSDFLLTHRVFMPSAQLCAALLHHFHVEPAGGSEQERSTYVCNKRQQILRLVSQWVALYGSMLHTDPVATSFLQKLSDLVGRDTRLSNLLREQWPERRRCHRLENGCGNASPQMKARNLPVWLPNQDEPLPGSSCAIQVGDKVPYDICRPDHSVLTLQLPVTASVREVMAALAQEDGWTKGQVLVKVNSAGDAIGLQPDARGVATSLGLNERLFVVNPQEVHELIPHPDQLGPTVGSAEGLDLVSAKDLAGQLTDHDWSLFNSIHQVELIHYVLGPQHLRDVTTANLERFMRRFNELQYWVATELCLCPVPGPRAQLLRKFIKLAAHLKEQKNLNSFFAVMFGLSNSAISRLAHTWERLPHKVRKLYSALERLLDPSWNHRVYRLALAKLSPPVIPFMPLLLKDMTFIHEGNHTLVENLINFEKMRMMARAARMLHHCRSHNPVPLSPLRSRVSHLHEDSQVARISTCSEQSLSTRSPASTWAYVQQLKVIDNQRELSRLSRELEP

In the case of `CN(C)c1ccccc1-c1cc(NC=O)c2ncc(-c3cccc(C(F)(F)F)c3)n2c1`, in experiment [1], the Potency was 47.8 µM (active). Moreover, the Potency result in experiment [2], in experiment [3], in experiment [4] and in experiment [5] was “inactive” each time.
Take `CNC(=O)c1ccc2snnc2c1`: the Potency result in experiment [1], in experiment [2], in experiment [3], in experiment [4] and in experiment [5] was “inactive” throughout.
With `N#C/C(=C/c1ccc(N2CCCCC2)o1)C(=O)Nc1ccc(Cl)cc1`, the Potency entry in experiment [1] and in experiment [4] was “inactive” in each case. Besides, the Potency in experiment [2] is 17.8 µM (active); in experiment [3], 100 µM (active); in experiment [5], 12.6 µM (active).
On to `COc1ccc(C2N(c3ccc(Cl)cc3)N=C(C(C)=O)N(C)N2C(C)=O)cc1` (stereo not given), for which the Potency entry in experiment [1] and in experiment [2] was “inactive” in each case. Further, the activation in experiment [3] is 11.9% [at 17.1 µM, percent relative to cAMP agonist control]; in experiment [5], 29.6% [at 30.8 µM]. The activity change, negative = inhibition in experiment [4] is -11.6% [at 30.8 µM].
In the case of `COc1ccc(-c2csc(NC(=O)c3ccc(C(C)(C)C)cc3)c2C(=O)O)cc1`, the Potency in experiment [1] is 37.9 µM (active). Moreover, the Potency result in experiment [2], in experiment [3], in experiment [4] and in experiment [5] was “inactive” each time.
As for `CCCCCN(C(=O)CCC(=O)OCC(=O)N1CCC(C)CC1)c1c(N)n(CCCC)c(=O)[nH]c1=O`, the Potency entry in experiment [1], in experiment [2], in experiment [3], in experiment [4] and in experiment [5] was “inactive” throughout.
For the compound `COc1ccccc1C1CCN(c2ccc(CO)cc2[N+](=O)[O-])CC1`, the Potency result in experiment [1], in experiment [2], in experiment [3], in experiment [4] and in experiment [5] was “inactive” in each case.
As for `O=C(O)CCSc1nnc(COc2cccc3ccccc23)n1-c1cccc(Cl)c1`, the Potency result in experiment [1], in experiment [2], in experiment [3], in experiment [4] and in experiment [5] was “inactive” in each case.
`Cn1c(=O)c2c(nc(NCCc3ccccc3)n2CC(=O)NCCc2ccccc2)n(C)c1=O`: the Potency entry in experiment [1], in experiment [2], in experiment [3], in experiment [4] and in experiment [5] was “inactive” in each case.
`COc1ccc(C2CC(=O)c3ccccc3O2)cc1` (stereo not given): the Potency entry in experiment [1], in experiment [2], in experiment [3], in experiment [4] and in experiment [5] was “inactive” throughout.
With `CCCC(=O)NCCCc1nc2ccccc2n1C`, the Potency entry in experiment [1], in experiment [2], in experiment [3], in experiment [4] and in experiment [5] was “inactive” throughout.
On to `CCCCN(CCCC)Cc1cc(=O)oc2cc(C)c(Cl)cc12`, for which the Potency entry in experiment [1], in experiment [2], in experiment [3], in experiment [4] and in experiment [5] was “inactive” each time.
Take `Cc1ncc(CO)c2c1Oc1nc(-c3ccccc3F)nc(SCC(=O)N(C)c3ccccc3)c1C2`: the Potency in experiment [1] is 30.1 µM (active). The Potency entry in experiment [2], in experiment [3], in experiment [4] and in experiment [5] was “inactive” throughout.
In the case of `CC(=O)c1cc(C#N)c(N(C)Cc2ccccc2)nc1C`, the Potency result in experiment [1] and in experiment [2] was “inactive” in each case. Further, the activation in experiment [3] was 0.456% [at 17.1 µM, percent relative to cAMP agonist control]; in experiment [5], 0.131% [at 30.8 µM]. In experiment [4], the activity change, negative = inhibition was -7.5% [at 30.8 µM].
Consider `Cc1cc(C)c(S(=O)(=O)c2ccccc2C)c(SCC(C)C)n1`, for which the Potency result in experiment [1] and in experiment [2] was “inactive” each time. Further, the activation in experiment [3] was 10.6% [at 17.1 µM, percent relative to cAMP agonist control]; in experiment [5] it was -2.44% [at 30.8 µM]. For the same compound, in experiment [4], the activity change, negative = inhibition was -9.64% [at 30.8 µM].
With `CSCCC(NS(=O)(=O)c1ccc2c(c1)oc(=O)n2C)C(=O)NC1CCCCC1` (stereo not given), the Potency entry in experiment [1], in experiment [2], in experiment [3], in experiment [4] and in experiment [5] was “inactive” throughout.
Turning to `O=C1c2ccccc2C(Nc2cccnc2)N1Cc1ccccc1Cl` (stereo not given), the Potency entry in experiment [1], in experiment [2], in experiment [3], in experiment [4] and in experiment [5] was “inactive” throughout.
For the compound `O=C(N/N=C/c1c(O)n(-c2ccccc2Cl)c(=O)c2ccccc12)C1COc2ccccc2O1` (stereo not given), in experiment [1], the Potency is 42.6 µM (active). The Potency result in experiment [2], in experiment [3], in experiment [4] and in experiment [5] was “inactive” throughout.
In the case of `Cc1ccc(C)c(Cn2cnc3ccccc3c2=O)c1`, the Potency result in experiment [1], in experiment [2], in experiment [3], in experiment [4] and in experiment [5] was “inactive” in each case.
Turning to `Cc1cc(C)nc(SCC(=O)c2ccc(Cl)cc2)n1`, the Potency result in experiment [1], in experiment [2], in experiment [3], in experiment [4] and in experiment [5] was “inactive” throughout.
Consider `Cc1ccc(C)c(N2CCN(C(=O)CCCn3c(=O)c4cccn4c4cccnc43)CC2)c1`, for which the Potency entry in experiment [1] and in experiment [2] was “inactive” each time. In addition, the activation in experiment [3] was 6.05% [at 17.1 µM, percent relative to cAMP agonist control]. Besides, the activity change, negative = inhibition in experiment [4] is -21.9% [at 30.8 µM]. In experiment [5], the Potency was 0.0089 µM (active).
In the case of `COc1ccccc1Oc1ncnc2c1oc1ccccc12`, the Potency entry in experiment [1] and in experiment [2] was “inactive” each time. The activation in experiment [3] was -4.43% [at 17.1 µM, percent relative to cAMP agonist control]; in experiment [5] it was 5.04% [at 30.8 µM]. Further, in experiment [4], the activity change, negative = inhibition is 7.03% [at 30.8 µM].
For the compound `Oc1ccc(/C=N/Nc2ncnc3nc[nH]c23)cc1`, the Potency entry in experiment [1] and in experiment [2] was “inactive” in each case. The activation in experiment [3] is -0.35% [at 17.1 µM, percent relative to cAMP agonist control]; in experiment [5], 4.78% [at 30.8 µM]. Besides, the activity change, negative = inhibition in experiment [4] was 4.9% [at 30.8 µM].
In the case of `CNC(=O)CSc1nc2ccccc2c(=O)n1-c1cc(OC)ccc1OC`, the Potency result in experiment [1] and in experiment [2] was “inactive” throughout. The activation in experiment [3] is -3% [at 17.1 µM, percent relative to cAMP agonist control]; in experiment [5], 5.72% [at 30.8 µM]. Moreover, the activity change, negative = inhibition in experiment [4] was -17.1% [at 30.8 µM].
